Test results published in ChEMBL document CHEMBL4513135, “CO-ADD screening of IQOG CSIS (Spain) compounds”.
Potency and affinity values are given separately.

The molecules below were run on Cryptococcus neoformans. Conditions: Concentration 32 ug.mL-1; ASSAY_TEST Inhibition of Fungal Growth; detection method Resazurin; Absorption (OD600-OD570); plate type 384well; NBS; CORNING #3640.

Structure (SMILES) | Inhibition [%]
COc1ccc(-c2cc(-c3ccccc3)c(C#N)c(N)n2)cc1 | -104.15
Cl.ClCCCN1CCCCC1 | -10.65
N#CC1=C(Cl)Oc2c(ccc3ccccc23)C1c1ccccc1 (stereo not given) | -59.47
COc1ccc(C=C2N=C(c3ccccc3)OC2=O)cc1 | -7.5
CCOC(=O)c1c(C)[nH]c(=O)c(C#N)c1-c1ccccc1 | -38.24
CCOC(=O)/C(C#N)=C\c1ccc(Cl)cc1 | -5.03
CCOC(=O)C1=C(C)Oc2nc3c(c(N)c2C1c1nccn1C)CCC3 (stereo not given) | -84.25
C/C(Cc1ccccc1)=N/NC(=O)c1c[nH]c2ccc(O)cc12 | 4.37
Cc1ccc(-c2c(C#N)c(N)nc3c2S(=O)(=O)OC3(C)C)cc1 | -1.83
CNC(=O)c1cc2cc(OC)ccc2[nH]1 | -6.03
N#Cc1cc(C#N)c(N2CCC(Cc3ccccc3)CC2)nc1N | -23.72
C#CCNc1nc(N)c(C#N)c(-c2ccccc2)c1C#N | -2.34
COc1ccc(C2c3ccc4ccccc4c3OC(=NBr)C2(Br)C#N)cc1OC (stereo not given) | -80.16
CNC(=O)NC1(C(=O)O)CC1c1ccccc1 (stereo not given) | -2.43
CCOC(=O)C1=C(C)OC(N)=C(C#N)C1c1ccco1 (stereo not given) | -29.39
Cc1ccc(CNNC(=O)c2c[nH]c3ccccc23)cc1 | -5.03
Cl.Cl.Cn1c(CNc2ccccc2)cc2cc(OCCCC3CCN(Cc4ccccc4)CC3)ccc21 | -74.16
N#Cc1c(-c2ccccc2)c2ccc3ccccc3c2oc1=O | -60.47
O=C1OC(c2ccc([N+](=O)[O-])cc2)=NC1=Cc1ccccc1 | -5.52
Cn1c(CNNC(=O)Cc2cccc3ccccc23)cc2ccccc21 | -2.04

Structure (SMILES) | Inhibition [%]
COc1ccc(-c2cc(-c3cc4ccccc4nc3Cl)cc(=O)[nH]2)cc1 | -53.36
O=Cc1cc2ccccc2nc1Cl | -7.31
COC(=O)/C(=C/c1ccc(O)cc1)NC(=O)c1ccccc1 | -3.07
CCOC(=O)C1=C(C)OC(N)=C(C#N)C1c1cccs1 (stereo not given) | -27.56
CC(=O)O[C@H]1CC[C@H](NC(=O)c2ccccc2)CC1 | -39.27
CCOC(=O)c1c(C)nc2nc3c(c(N)c2c1-c1ccccc1OC)CCCCC3 | -93.54
COc1ccc(/C=C2/N=C(c3ccccc3)OC2=O)cc1OC | -8.84
CN(C)c1nc(Cl)c(C#N)c(-c2ccccc2)c1C#N | -9.38
CN(Cc1cn(Cc2ccccc2)nn1)Cc1cc2cc(OCCCC3CCN(Cc4ccccc4)CC3)ccc2n1C | -73.92
COc1ccc2cc(C3C(C(C)=O)=C(C)Oc4nc5c(c(N)c43)CCC5)c(Cl)nc2c1 (stereo not given) | -0.43
C#CCN1CCc2nc3nc(N4CCCC4)c(C#N)cc3c(N)c2C1 | -92.31
C#CCNc1[nH]c2ccc(O)cc2c1C#N | -54.9
Cl.ClCCCCN1CCCCC1 | -8.6
c1ccc(COc2ccc3[nH]ccc3c2)cc1 | -1.93
COc1cccc(-c2c(C#N)c(=O)oc3c2ccc2ccccc23)c1 | -2.58
Cc1nc2c(cc1C#N)c(N)nn2C | -10.85
CSC1=NC2(CC2c2ccccc2)C(=O)N1C (stereo not given) | -5.95
Cc1[nH]c2ccc(OCc3ccccc3)cc2c1C(=O)NN | -5.65
COc1nc2ccc(C)cc2cc1C=O | -4.83
C#CCN(C)Cc1cc2cc(O)ccc2n1C.Cl | -73.69
